Results as given in the supplement of paper PMC13380429.

How the values were obtained:
[1] = tested on: Vero E6 infected with SARS-CoV-2; experiment: morphology score (similarity to uninfected cells); higher = more like uninfected cells; settings: 24 h
[2] = tested on: Vero E6 infected with SARS-CoV-2; experiment: SARS-CoV-2 infection rate relative to infected DMSO; higher = more infection, active = 60 or less; settings: 24 h
[3] = tested on: Vero E6 infected with SARS-CoV-2; experiment: inhibition of SARS-CoV-2 cytopathic effect; higher = more antiviral protection, active = above 15; settings: 48 h

## Cc1coc2c1C(=O)C(=O)c1c-2ccc2c1CCCC2(C)C [tanshinone-IIA] (10 µM)
[1]
  morphology score: 0.159
[2]
  SARS-CoV-2 infection rate: 102% (inactive)

## COc1cc(NC(=O)Nc2cccc(CNC(=O)O[C@H]3CCOC3)c2)ccc1-c1cnco1 [merimepodib] (10 µM)
[1]
  morphology score: 0.447
[2]
  SARS-CoV-2 infection rate: 62.5% (inactive)

## CCOc1ccc2nc3cc(N)ccc3c(N)c2c1 [ethacridine-lactate-monohydrate] (10 µM)
[1]
  morphology score: 0.0887
[2]
  SARS-CoV-2 infection rate: 95.5% (inactive)

## CS(=O)(=O)Nc1ccc([N+](=O)[O-])cc1Oc1ccccc1 [nimesulide] (10 µM)
[1]
  morphology score: 0.0266
[2]
  SARS-CoV-2 infection rate: 105% (inactive)

## COCC1=C(C(=O)O)N2C(=O)[C@@H](NC(=O)/C(=N\OC)c3csc(N)n3)[C@H]2SC1 [cefpodoxime] (10 µM)
[1]
  morphology score: 0.105
[2]
  SARS-CoV-2 infection rate: 104% (inactive)

## Cc1ccccc1C(c1ccccc1C)N1C2CCC1CC(O)(c1ccccc1)C2 (stereo unspecified) (10 µM)
[1]
  morphology score: 0.307
[2]
  SARS-CoV-2 infection rate: 85% (inactive)

## COc1ccc(-c2nc3cc(C4=NNC(=O)CC4C)ccc3[nH]2)cc1 (stereo unspecified) [pimobendan] (10 µM)
[1]
  morphology score: 0.129
[2]
  SARS-CoV-2 infection rate: 94% (inactive)

## O=c1[nH]c([C@@H]2CCCN2)nc2c1oc1ccc(Cl)cc12 (0.833333 µM)
[1]
  morphology score: 0.106
[2]
  SARS-CoV-2 infection rate: 104% (inactive)

## NC(=O)c1ccc(-c2nc(-c3ccccn3)c(-c3ccc4c(c3)OCO4)[nH]2)cc1 (10 µM)
[1]
  morphology score: -0.124
[2]
  SARS-CoV-2 infection rate: 109% (inactive)

## N=C(N)SCCc1ccc(OCc2ccc([N+](=O)[O-])cc2)cc1 (10 µM)
[1]
  morphology score: 0.268
[2]
  SARS-CoV-2 infection rate: 85.5% (inactive)

## CCCCCCCCNC(=O)/C(C#N)=C/c1cn(CCCN(C)C)c2ccccc12 [dynole-34-2] (10 µM)
[1]
  morphology score: 0.659
[2]
  SARS-CoV-2 infection rate: 35.5% (active)

## CCn1c(=O)c2c(nc(/C=C/c3ccc(OC)c(OC)c3)n2C)n(CC)c1=O [istradefylline] (10 µM)
[1]
  morphology score: 0.157
[2]
  SARS-CoV-2 infection rate: 108% (inactive)

## CC(C)N[C@H]1CCn2c(=O)[nH]c3cccc(c32)[C@@H]1O [zilpaterol] (10 µM)
[1]
  morphology score: 0.19
[2]
  SARS-CoV-2 infection rate: 106% (inactive)

## Nc1ccc(S(=O)(=O)Nc2nccs2)cc1 [sulfathiazole] (10 µM)
[1]
  morphology score: 0.0413
[2]
  SARS-CoV-2 infection rate: 114% (inactive)

## CC1(C)OC2(C)C(O)CC1CC2O (stereo unspecified) [epomediol] (10 µM)
[1]
  morphology score: 0.173
[2]
  SARS-CoV-2 infection rate: 100% (inactive)

## C/C=C(/C)C(=O)O[C@H]1C(C)=C[C@]23C(=O)[C@@H](C=C(CO)[C@@H](O)[C@]12O)[C@H]1[C@@H](C[C@H]3C)C1(C)C [ingenol-mebutate] (0.833333 µM)
[1]
  morphology score: -0.298
[2]
  SARS-CoV-2 infection rate: 95% (inactive)

## CC(=O)c1ccc2c(c1)[C@H](NC(=O)c1ccc(F)c(Cl)c1)[C@H](O)C(C)(C)O2 [tonabersat] (10 µM)
[1]
  morphology score: 0.372
[2]
  SARS-CoV-2 infection rate: 94.5% (inactive)

## CC(=O)N(CC(C)C(=O)O)c1c(I)cc(I)c(N)c1I (stereo unspecified) [iocetamic-acid] (10 µM)
[1]
  morphology score: 0.0591
[2]
  SARS-CoV-2 infection rate: 97% (inactive)

## Nn1cnc2cc3ccccc3cc2c1=O [centazolone] (10 µM)
[1]
  morphology score: -0.195
[2]
  SARS-CoV-2 infection rate: 116% (inactive)

## C[n+]1c2cc(N)ccc2cc2ccc(N)cc21 [acriflavinium] (0.833333 µM)
[1]
  morphology score: 0.0932
[2]
  SARS-CoV-2 infection rate: 98.5% (inactive)

## O=C1CCCN1CC#CCN1CCCC1 [oxotremorine-sesquifumarate] (10 µM)
[1]
  morphology score: 0.062
[2]
  SARS-CoV-2 infection rate: 100% (inactive)

## S=C(NCc1ccc2c(c1)OCO2)N1CCN(c2ncnc3c2oc2ccccc23)CC1 [amuvatinib] (0.833333 µM)
[1]
  morphology score: 0.0595
[2]
  SARS-CoV-2 infection rate: 92.5% (inactive)

## CC(CN(C)C)CN1c2ccccc2CCc2ccccc21 (stereo unspecified) [trimipramine] (10 µM)
[1]
  morphology score: 0.451
[2]
  SARS-CoV-2 infection rate: 80.5% (inactive)

## CCCCC(F)(F)[C@@]1(O)CC[C@H]2[C@@H](CC(=O)[C@@H]2CCCCCCC(=O)O)O1 [lubiprostone] (10 µM)
[1]
  morphology score: 0.0116
[2]
  SARS-CoV-2 infection rate: 107% (inactive)

## Nc1ncnc2c1c(-c1ccc(Cl)cc1)nn2-c1cccc(-c2cnnn2Cc2cccc(-c3ccccc3)c2)c1 (10 µM)
[1]
  morphology score: -0.00803
[2]
  SARS-CoV-2 infection rate: 104% (inactive)

## CC(C)C(=O)SCCCCC[C@H](NC(=O)OC(C)(C)C)C(=O)NC12CC3CC(CC(C3)C1)C2 (10 µM)
[1]
  morphology score: -0.113
[2]
  SARS-CoV-2 infection rate: 97% (inactive)

## CN(C)CCCO[C@@H]1[C@H]2OC(C)(C)O[C@H]2O[C@@H]1[C@H](O)CO [amiprilose] (10 µM)
[1]
  morphology score: -0.0292
[2]
  SARS-CoV-2 infection rate: 104% (inactive)

## CC1(C)CC[C@]2(C(=O)O)CC[C@]3(C)[C@H](C(=O)C=C4[C@@]5(C)C=C(C#N)C(=O)C(C)(C)[C@@H]5CC[C@]43C)[C@@H]2C1 [bardoxolone] (0.833333 µM)
[1]
  morphology score: 0.164
[2]
  SARS-CoV-2 infection rate: 104% (inactive)

## O=C(O)c1cc(/N=N/c2ccc(O)c(C(=O)O)c2)ccc1O [olsalazine] (10 µM)
[1]
  morphology score: 0.062
[2]
  SARS-CoV-2 infection rate: 104% (inactive)

## CC[N+](CC)(CC)CCC(O)(c1ccccc1)C1CCCCC1 (stereo unspecified) [tridihexethyl] (10 µM)
[1]
  morphology score: -0.09
[2]
  SARS-CoV-2 infection rate: 110% (inactive)

## O=C(O)c1cccc(-c2noc(-c3ccccc3F)n2)c1 [ataluren] (10 µM)
[1]
  morphology score: -0.00572
[2]
  SARS-CoV-2 infection rate: 112% (inactive)

## CC(=O)[C@H]1CC[C@H]2[C@@H]3CC[C@H]4C[C@H](O)CC[C@]4(C)[C@H]3C(=O)C[C@]12C [alfaxalone] (10 µM)
[1]
  morphology score: -0.0143
[2]
  SARS-CoV-2 infection rate: 112% (inactive)

## COc1ccc(-n2c(SCCCN3C(=O)c4cccc5cccc(c45)C3=O)nnc2-c2ccncc2)cc1
[3]; 1 nM
  inhibition of SARS-CoV-2 cytopathic effect: -0.26% (inactive)
[3]; 8.33 nM
  inhibition of SARS-CoV-2 cytopathic effect: 2.51% (inactive)
[3]; 100 nM
  inhibition of SARS-CoV-2 cytopathic effect: -0.79% (inactive)
[3]; 833.33 nM
  inhibition of SARS-CoV-2 cytopathic effect: -0.8% (inactive)
[3]; 10000 nM
  inhibition of SARS-CoV-2 cytopathic effect: -1.41% (inactive)

## OC[C@@H](O)[C@@H](O[C@@H]1O[C@H](CO)[C@H](O)[C@H](O)[C@H]1O)[C@H](O)[C@@H](O)CO (10 µM)
[1]
  morphology score: -0.0894
[2]
  SARS-CoV-2 infection rate: 111% (inactive)
